Assay outcomes (PubChem)
OPRM1-OPRD1 ag: OPRM1-OPRD1 heterodimerization agonism | P35372+P41143 | cells, luminescence | activation, % at 9.3 µM | hit rate 0.3% among 340,000 | AID 504326; in the data active = activation above about 18%
HTR5A inv ctr: counter-screen for OPRM1-OPRD1 inverse agonists: human HTR5A inverse agonism. P47898. HTR5A cell line, luminescence. inhibition, % at 9.3 µM. hit rate 0.083% among 340,000; in the data active = inhibition mostly above about 23%, no sharp cut-off; inactive = mostly below about 18%
Target sequence (P47898 whole entry, looked up): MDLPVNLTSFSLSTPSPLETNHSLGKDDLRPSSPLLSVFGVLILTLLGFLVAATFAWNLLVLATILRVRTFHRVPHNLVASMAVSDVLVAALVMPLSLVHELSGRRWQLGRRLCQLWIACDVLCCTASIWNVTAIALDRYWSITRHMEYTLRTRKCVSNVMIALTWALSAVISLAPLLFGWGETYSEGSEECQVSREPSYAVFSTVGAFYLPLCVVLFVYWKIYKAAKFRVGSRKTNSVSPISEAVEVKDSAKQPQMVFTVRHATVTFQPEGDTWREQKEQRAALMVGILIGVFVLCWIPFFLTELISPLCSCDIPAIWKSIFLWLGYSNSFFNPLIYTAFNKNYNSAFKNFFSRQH
m5-HT2A agonist: mouse HTR2A agonism via beta-arrestin recruitment | activation, % at 7.6 µM | P35363 | AID 624169 | CHO-K1 mHTR2A beta-arrestin complementation, luminescence; percent of 30 µM serotonin response | hit rate 0.66% among 360,000;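 active = activation above a run cutoff, the mean activation of all tested compounds plus 3 SD, cut at about 14% in these data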
MOR-DOR inv ag: mu-delta opioid heterodimer inverse agonism; inhibition, % at 9.3 µM; cell-based MOR-DOR heterodimer luminescence; hit rate 0.21% among 340,000; AID 504357; in the data active = inhibition above about 22%, passing the limit was not always enough
HTR5A ag ctr: HTR5A agonism, opioid heterodimer counter-screen; activation, % at 9.3 µM; HTR5A agonist assay, luminescence, cell-based; P47898; AID 504692; hit rate 0.61% among 340,000; in the data active = activation mostly above about 9.5%, no sharp cut-off; inactive = mostly below about 7.6%
OPRM1-D1 inv cf: OPRM1-OPRD1 heterodimer inverse agonism, confirmation | shares compounds with MOR-DOR inv ag | cells expressing OPRM1/OPRD1 heterodimer, luminescence | inhibition, % at 9.3 µM | hit rate 20% among 580 | AID 504900; in the data active = inhibition above about 32%
HTR5A inv count: HTR5A inverse agonism, opioid heterodimer counter-screen. shares compounds with MOR-DOR inv ag. HTR5A-expressing cells, luminescence. inhibition, % at 9.3 µM. 580 tested, under 10 active. AID 504914; call rule not given here
Large screens that a line does not name were inactive (follow-up assays come after a bar, where shown). Sampled rows, rich in hits. Any-hit rate of the full collection: about 1.6%.

C/C(=C\C(=S)Nc1ccccc1)Nc1ccccc1	MOR-DOR inv ag 31 | OPRM1-D1 inv cf inactive | HTR5A inv count inactive
CC12CCC(=O)C=C1CCC1C2C(O)CC2(C)C1CCC2(O)C(=O)COC(=O)CCC1CCCC1 (stereo not drawn)	none (no result: OPRM1-OPRD1 ag, HTR5A inv ctr, MOR-DOR inv ag, HTR5A ag ctr)
COc1ccc(S(=O)(=O)N2CCC3CC2c2c(-c4ccc(C(F)(F)F)cc4)cccc23)cc1 (stereo not drawn)	none (no result: OPRM1-OPRD1 ag, HTR5A inv ctr, MOR-DOR inv ag, HTR5A ag ctr)
N#CC1(Nc2cccc(Br)c2)C(=O)Nc2ccccc21 (stereo not drawn)	MOR-DOR inv ag 50 | OPRM1-D1 inv cf inactive | HTR5A inv count inactive
Cc1c(CC(=O)N2CCN(C(=O)C3COc4ccccc4O3)CC2)c(=O)oc2cc(O)ccc12 (stereo not drawn)	none
CC(=O)Oc1ccc(OC(C)=O)c2c1CC(C)=C(C)C2	MOR-DOR inv ag 39 | OPRM1-D1 inv cf 60 | HTR5A inv count inactive
Cc1ccc(C(c2sc3nc(C)nn3c2O)N2CC(C)OC(C)C2)cc1 (stereo not drawn)	none
O=C1C(Cl)=C(NCCCO)C(=O)c2ccccc21	none
COC(=O)c1cc([N+](=O)[O-])c(C)c(C)n1	none (no result: OPRM1-OPRD1 ag, HTR5A inv ctr, MOR-DOR inv ag, HTR5A ag ctr)
CC(NNC(=S)N1CCCCCC1)c1ccc2ccccc2n1 (stereo not drawn)	none (no result: OPRM1-OPRD1 ag, HTR5A inv ctr, MOR-DOR inv ag, HTR5A ag ctr)
Cc1cc(C(=O)NNc2ccc(C)c(C)c2)no1	MOR-DOR inv ag 58 | OPRM1-D1 inv cf inactive | HTR5A inv count inactive
Cn1cc(/C=C2\SC(=O)NC2=S)c2ccccc21	MOR-DOR inv ag 28 | OPRM1-D1 inv cf inactive | HTR5A inv count inactive
COC(=O)c1[nH]c(=O)c2ccccc2c1O	MOR-DOR inv ag 42 | OPRM1-D1 inv cf inactive | HTR5A inv count inactive
Cc1cc(C(=O)NNc2ccc(Cl)cc2)no1	MOR-DOR inv ag 35 | OPRM1-D1 inv cf inactive | HTR5A inv count inactive
CC1(C(=O)NS(=O)(=O)c2ccc(Cl)s2)CCN1C(=O)c1ccccc1CCc1ccccc1 (stereo not drawn)	none (no result: OPRM1-OPRD1 ag, HTR5A inv ctr, MOR-DOR inv ag, HTR5A ag ctr)
Cn1cc(-c2coc3c(C(=O)NCc4ccco4)cccc23)cn1	none (no result: OPRM1-OPRD1 ag, HTR5A inv ctr, MOR-DOR inv ag, HTR5A ag ctr)
CSC1=C(C#N)C(c2ccccc2C)C(C#N)=C(N)N1 (stereo not drawn)	MOR-DOR inv ag 38 | OPRM1-D1 inv cf inactive | HTR5A inv count inactive
CCCn1c2ccccc2c2nnc(SCC(=O)Nc3ncccn3)nc21	MOR-DOR inv ag 32 | OPRM1-D1 inv cf inactive | HTR5A inv count inactive
O=C(COC(=O)c1ccc(Cl)c(S(=O)(=O)N2CCCCC2)c1)NCCc1ccccc1	none
Cc1ccc(NC(=O)CS(=O)CC(=O)Nc2ccccc2-c2ccc(C)o2)cc1 (stereo not drawn)	MOR-DOR inv ag 35 | OPRM1-D1 inv cf inactive | HTR5A inv count inactive
O=C(N/N=C/c1cccc2cccnc12)c1ccccc1O	MOR-DOR inv ag 36 | OPRM1-D1 inv cf inactive | HTR5A inv count inactive
CCCCC(=O)NC(=S)Nc1nnn(CCC)n1	MOR-DOR inv ag 37 | OPRM1-D1 inv cf inactive | HTR5A inv count inactive
O=[N+]([O-])c1ccc(Cl)c(CN2CCN(c3ncc(Cc4ccccc4)cn3)CC2)c1	none (no result: OPRM1-OPRD1 ag, HTR5A inv ctr, MOR-DOR inv ag, HTR5A ag ctr)
Cc1cccc(C)c1OCC(=O)NNC(=S)NC(=O)C1CC1	MOR-DOR inv ag 36 | OPRM1-D1 inv cf inactive | HTR5A inv count inactive
CC(C)C1OC2c3cccc4cccc(c34)C2N1c1ccccc1 (stereo not drawn)	MOR-DOR inv ag 65 | OPRM1-D1 inv cf inactive | HTR5A inv count inactive
CCCCn1nnnc1C(c1cc2ccccc2o1)N(C)CCc1ccccc1 (stereo not drawn)	none (no result: OPRM1-OPRD1 ag, HTR5A inv ctr, MOR-DOR inv ag, HTR5A ag ctr)
COC(=O)c1ccc(C)c(-n2c(=O)n(Cc3ccccc3)c(=O)c3[nH]cnc32)c1	MOR-DOR inv ag 52 | OPRM1-D1 inv cf inactive | HTR5A inv count inactive
COc1ccc(NC(=O)C2(C)Cc3c(-c4cccc(C(N)=O)c4)ccnc3O2)cc1OC (stereo not drawn)	none (no result: OPRM1-OPRD1 ag, HTR5A inv ctr, MOR-DOR inv ag, HTR5A ag ctr)
C/C(=N\NS(=O)(=O)c1ccc(C)cc1)c1cccs1	none
Cc1ccc(N2CC(C(=O)OCC(=O)c3ccc(C)c([N+](=O)[O-])c3)CC2=O)cc1 (stereo not drawn)	MOR-DOR inv ag 52 | OPRM1-D1 inv cf inactive | HTR5A inv count inactive
Cc1cc(C)cc(Cn2cc(CN3CC(N4CCSCC4)CS3(=O)=O)nn2)c1 (stereo not drawn)	none (no result: OPRM1-OPRD1 ag, HTR5A inv ctr, MOR-DOR inv ag, HTR5A ag ctr)
COc1ccc(-n2c(=O)[nH]cc(C(=O)Nc3ccc4c(c3)OCCO4)c2=O)cc1OC	none
Fc1ccc(NC(=S)Nc2nccs2)cc1	MOR-DOR inv ag 29 | OPRM1-D1 inv cf inactive | HTR5A inv count inactive
CCOC(=O)C1=C[C@@H](C(C)(C)C)N(S(=O)(=O)c2ccc(C)cc2)[C@H]1c1cccc(Cl)c1	none (no result: OPRM1-OPRD1 ag, HTR5A inv ctr, MOR-DOR inv ag, HTR5A ag ctr)
CCCCn1c(SCC(=O)NC2CC2)nc2cc(C(=O)OC)ccc2c1=O	none (no result: OPRM1-OPRD1 ag, HTR5A inv ctr, MOR-DOR inv ag, HTR5A ag ctr)
CC(C)(C)c1ccc(S(=O)(=O)/N=C2\C=C(NS(=O)(=O)c3ccccc3)C(=O)c3ccccc32)cc1	MOR-DOR inv ag 32 | OPRM1-D1 inv cf inactive | HTR5A inv count inactive
Cc1ccc(C(=O)COC(=O)c2ccncc2)cc1[N+](=O)[O-]	MOR-DOR inv ag 49 | OPRM1-D1 inv cf inactive | HTR5A inv count inactive
CCCc1ccc(C(=O)NNc2ccc(F)cc2)cc1	MOR-DOR inv ag 44 | OPRM1-D1 inv cf inactive | HTR5A inv count inactive
CC1(C)Cc2cccc(OCC(=O)Nc3ccc(OCC(N)=O)cc3)c2O1	none
CC(=O)Oc1ccc(OC(C)=O)c(SCCCCCN2CCOCC2)c1	MOR-DOR inv ag 29 | OPRM1-D1 inv cf inactive | HTR5A inv count inactive
CC(C)(C)c1nnc(NC(=S)Nc2ccccc2)s1	MOR-DOR inv ag 38 | OPRM1-D1 inv cf inactive | HTR5A inv count inactive
Fc1ccccc1N1CCN(Cc2cnc(Cl)s2)CC1	none
CCOc1cc(C(=O)N/N=C/c2ccoc2)cc(OCC)c1OCC	none
CCOc1cccc(C(=O)Nc2ccc(NC(=O)c3cc4ccccc4o3)c(OC)c2)c1	none
Cc1cccc(-n2c(C)cc(/C=C3\C(=N)N4N=C(CC(C)C)SC4=NC3=O)c2C)c1	none
CCOc1ccc2nc(NCCNC(=O)Nc3cccc(C)c3)c(C#N)cc2c1	none
N#CC1(Nc2ccccc2)C(=O)Nc2ccccc21 (stereo not drawn)	MOR-DOR inv ag 57 | OPRM1-D1 inv cf inactive | HTR5A inv count inactive
S=C(Nc1ccccc1)Nc1nccs1	MOR-DOR inv ag 33 | OPRM1-D1 inv cf inactive | HTR5A inv count inactive
C=CCn1c(=O)c2c(nc3n2CC(C)CN3c2cccc(OC)c2)n(C)c1=O (stereo not drawn)	MOR-DOR inv ag 36 | OPRM1-D1 inv cf inactive | HTR5A inv count inactive
Cc1cccc2sc(=S)[nH]c12	none (no result: OPRM1-OPRD1 ag, HTR5A inv ctr, MOR-DOR inv ag, HTR5A ag ctr)
CCN(CC)S(=O)(=O)c1ccc(N2CCOCC2)c(NS(=O)(=O)c2ccc(Cl)s2)c1	none (no result: OPRM1-OPRD1 ag, HTR5A inv ctr, MOR-DOR inv ag, HTR5A ag ctr)
